# Screens deposited in PubChem BioAssay by National Center for Advancing Translational Sciences (NCATS).
# An excerpt weighted towards active compounds, which were near 3.6% of everything screened.
# TDP-43 yeast inh: TDP-43 toxicity inhibition in yeast; TDP-43 expressing yeast growth rescue, BacTiter-Glo, 24 h; Potency, µM (titrated, usually from 46.1 µM), actives largely listed as activators; hit rate 1.8% among 410,000; AID 652104; note: nearly all actives have a fitted effect of over 50% in size
#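 Cell-based yeast growth screen: TDP-43 expression induced in galactose, inoculum OD600=0.02 after raffinose pregrowth to mid-log. Read-out BacTiter-Glo luminescence at 24 hr, 30 deg C; inhibition of toxicity seen as signal increase.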
# Mm-Cpn inhibitor: M. maripaludis TRiC chaperonin inhibition; hit rate 0.031% among 330,000; Potency, µM (series often up to 76.9 µM), actives largely listed as inhibitors; AID 504842; purified Mm-Cpn ATPase, ADP Transcreener TR-FRET; note: nearly all actives have a fitted effect of over 80% in size
#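 Compound-treated chaperonin, 25 nM final, turns over 10 uM ATP at 37°C for 30 min following a 10 min preincubation; ADP generated competes with ADP-d2 for Eu-cryptate antibody, lowering FRET.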
# FUS suppressor: rescues growth of FUS-expressing yeast; Potency, µM (series often up to 76.6 µM), most hits filed as activators; hit rate 0.24% among 390,000; S. cerevisiae FUS-expressing, growth rescue, OD600, 24 h; note: nearly all actives have a fitted effect of over 55% in size
#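 Steps: raffinose overnight preculture; dilution to OD 0.005 in 2% galactose minimal medium; compound addition (concentration series); 24hr at 30C, 99% humidity; absorbance read at 600 nm.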
# Abeta rescue: restores growth of yeast expressing A-beta42 peptide. yeast expressing A-beta42, growth rescue, OD600, 48 h; response scale: 0% DMSO, 100% iron-clioquinol control. Potency, µM (top dose mostly 46.1 µM), hits mostly activators. hit rate 0.063% among 410,000. AID 1347071; note: nearly all actives have a fitted effect of over 55% in size
#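 Growth rescue measured by 600 nm absorbance after 48 h yeast culture at 30 C with compound. Values normalized between DMSO and an equimolar ferric chloride plus clioquinol control.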
# aSyn rescue: rescues yeast growth from alpha-synuclein toxicity. Yeast expressing alpha-synuclein, growth rescue, BacTiter-Glo, 24 h. hit rate 0.14% among 370,000. Potency, µM (series often up to 46.1 µM), usual class: activators; note: nearly all actives have a fitted effect of over 65% in size
#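 Galactose-induced alpha-syn yeast (OD600=0.02, raffinose-pregrown) + pinned cpd, 24 hr, 30 deg C; growth by BacTiter-Glo luminescence. Growth restoration scores as activation.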
# ClpP mod: qHTS Assay for Activators of ClpP; ATP-dependent Clp protease proteolytic subunit (Bacillus subtilis (strain 168)), P80244; purified B. subtilis ClpP, FRET peptide cleavage, 20 min; Potency, µM (titrated, usually from 57.5 µM); hit rate 1.9% among 340,000; active = well fitted falling curve with a large enough effect; inconclusive = small, poorly fitted or top-dose-only effect; inactive = no such curve, though single readings can be large or run the other way; note: the source files actives as falling curves though it sought activators and does not explain the sign; nearly all actives have a fitted effect of over 65% in size
#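 FRET quenching reversal measured ClpP activation: 10 microg/mL B. subtilis ClpP at pH 8 with the FRET-FV decapeptide, read at 430 nm after 320 nm excitation. The 20-min minus 0-min signal was scaled between DMSO/no-enzyme wells and ADEP (5.8 microM final).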
# Numbers stand for hits; – = inactive; ? = inconclusive; · = no result given; ! = not active in a repeat; [ ] = another dose, or the depositor's remark. Unless noted, calls come from the whole dose curve; as a rule, active = well fitted curve in the direction sought with a large enough effect; inconclusive = small, poorly fitted or top-dose-only effect, or another doubt; inactive = no such curve, though single readings can be large; an effect the other way counts as inactive or inconclusive.
SMILES,TDP-43 yeast inh,Mm-Cpn inhibitor,FUS suppressor,Abeta rescue,aSyn rescue,ClpP mod
c1ccc2c(c1)OCC(c1nnc3sc(-c4ccc5c(c4)OCO5)nn13)O2 (centres undefined),–,–,?,–,–,28µM
COc1cc(OC)c2c(C)c(CC(=O)NCCc3ccccc3OC)c(=O)oc2c1,–,·,–,–,·,–
Cc1cc(/C=C(\C#N)C(N)=O)c(C)n1-c1ccc(N2CCOCC2)c([N+](=O)[O-])c1,–,–,–,–,–,–
Cc1ccc2ncc(C)c(C)c2c1,·,·,·,·,·,–
COc1cccc2c1C(=O)c1c(O)c3c(c(O)c1C2=O)C[C@@](O)(C(=O)CO)C[C@@H]3O[C@H]1C[C@H](N)[C@H](O)[C@H](C)O1,?,–,–,–,4.5µM,–
Cc1cc(C)nc(NS(=O)(=O)c2ccc(NC(=O)c3cccs3)cc2)n1,–,–,–,–,–,–
CCOC(=O)c1cccc(NC(=O)/C=C/c2ccc3c(c2)OCO3)c1,–,–,·,–,–,?
O=C(c1cc(-c2cccs2)on1)N1CCN(c2ccccc2)CC1,11µM,–,–,–,–,–
COC(=O)c1ccc(OCC2c3cc(OC)c(OC)cc3CCN2C(=O)c2ccc(F)cc2)cc1 (centres undefined),35µM,·,?,–,–,–
CCN(CC(=O)NCc1cccs1)C(=O)c1ccc(S(=O)(=O)N(C)c2ccccc2)cc1,–,–,–,–,–,22µM
O=C(OCc1cccc(C(F)(F)F)c1)c1cc([N+](=O)[O-])ccc1N1CCOCC1,–,–,–,–,–,–
Cc1nc2cc(Cl)ccc2n1-c1ccccc1,12.6µM,·,–,–,–,–
CCCCCC/C=N/Nc1nnc(Cc2ccccc2)c(=O)[nH]1,20µM,–,–,–,–,–
COc1ccc(-c2sc3ccc(OC)cc3c2-c2ccc(O)cc2)cc1,–,?,–,–,–,28.2µM
CCNc1nc(NCC)nc(SCCOC(=O)COc2ccc(Cl)cc2Cl)n1,?,–,–,–,–,–
CCN(CC)S(=O)(=O)c1ccc(NC(=O)CCc2c(C)nc3cc(-c4ccc(Cl)cc4)nn3c2C)cc1,–,·,?,–,·,16µM
OCC1OC(n2cnc3c(SCc4ccccc4)ncnc32)C(O)C1O (centres undefined),–,·,·,–,–,–
CCOC(=O)c1cccc(NC(=O)C2CCN(S(=O)(=O)c3ccc4c(c3)oc(=O)n4C)CC2)c1,–,·,?,–,·,–
CCCCN(CC)CCCNC(=O)c1sc2nc(C)cc(C)c2c1-n1cccc1,–,·,–,–,·,–
COc1ccc(N2CC(NC(=O)c3ccc(OC(C)C)cc3)CC2=O)cc1 (centres undefined),–,·,–,–,·,–
c1ccc(-c2c3ccccc3nc3[nH]c4ccccc4c23)cc1,?,–,–,?,–,–
CCc1nn2c(=O)cc(COC(=O)c3ccc(NC(=O)CCc4ccccc4)cc3)nc2s1,–,·,–,–,·,?
CC(Oc1ccccc1)C(=O)Nc1nnc(S(=O)(=O)N2CCCCCC2)s1 (centres undefined),20µM,–,–,–,–,–
COC(=O)c1ccc(C(=O)OC)c(NC(=S)N2CCOCC2)c1,–[9.22 µM],–,–,–,–,31.6µM
Cc1ccc2c(c1)C(CS(=O)(=O)NCc1ccccc1)NC2 (centres undefined),·,·,–,·,·,·
SMILES,TDP-43 yeast inh,Mm-Cpn inhibitor,FUS suppressor,Abeta rescue,aSyn rescue,ClpP mod
CC(C)C1C(=O)N(Cc2cn(CCC3OCCO3)nn2)CCS(=O)(=O)N1Cc1ccc(-c2ccc(Cl)cc2)cc1 (centres undefined),35.5µM,·,?,–,?,–
N#Cc1cc(-c2ccc(Cl)cc2)cn(Cc2c(Cl)cccc2Cl)c1=O,–,–,–,–,–,25.1µM
C=CCN=c1scc(-c2ccccc2)n1/N=C/c1ccccn1,22µM!,–,–,?,–,–
CCOC(=O)c1sc(N2C(=O)c3oc4ccc(F)cc4c(=O)c3C2c2ccc(C)cc2)nc1C (centres undefined),·,·,·,·,–,–
CC1C(=O)N(Cc2cn(CCC3OCCO3)nn2)CCS(=O)(=O)N1Cc1ccc(-c2ccc(Cl)c(Cl)c2)cc1 (centres undefined),15.8µM,·,?,–,–,–
CCC1=C[C@@H]2CN(C1)Cc1c([nH]c3ccccc13)[C@@](C(=O)OC)(c1cc3c(cc1OC)N(C)[C@H]1[C@@](O)(C(=O)OC)[C@H](OC(C)=O)[C@]4(CC)C=CCN5CC[C@]31[C@@H]54)C2,·,·,·,·,–,–
Cc1ccc(C(=O)COC(=O)C(Cc2c[nH]c3ccccc23)NC(=O)c2ccc(C(C)(C)C)cc2)cc1 (centres undefined),–,·,?,–,·,–
O=C(CNc1cccc2ccccc12)c1ccc([N+](=O)[O-])cc1,–,–,–,–,–,5.6µM
CCCCC(=O)NC(Nc1cc(C)ccn1)(C(=O)OCC)C(F)(F)F (centres undefined),–,?,–,–,–,25.1µM
Cn1cnc(S(=O)(=O)N2CCC(C(=O)Nc3ccc(F)cc3F)CC2)c1,–,·,–,–,·,–
COc1ccc(C(=O)NCC2OCCc3ccccc32)c(O)c1 (centres undefined),14µM,–,–,–,–,?
Cc1c(OCC(=O)OC(C)(C)C)ccc2c3c(c(=O)oc12)CCC3,–,–,–,–,–,28µM
COc1cc(/C=C(\C#N)c2nc3ccccc3n2C)cc(OC)c1OC,–,·,–,–,·,–
CCOc1ccc(NC(=O)c2nc(S(=O)(=O)Cc3ccccc3F)ncc2Cl)cc1,?,·,–,–,11µM!,–
O=C(NCCC1=CCCCC1)c1ccc2c(c1)N(Cc1cccc(Cl)c1)C(=O)c1ccccc1S2=O (centres undefined),–,·,–,–,·,–
CS(=O)(=O)c1nc([N+](=O)[O-])nn1CCCc1ccccc1,18µM,·,–,–,–,·
Cc1ccc(N2C(=O)CS(=O)(=O)C23C(=O)N(Cc2cccc(F)c2)c2ccccc23)cc1Cl (centres undefined),?,·,–,–,·,–
CCCN1C2CCCC1CC(NC(=O)c1cccc([N+](=O)[O-])c1)C2 (centres undefined),–,–,–,–,–,28µM
CCOc1ccc(C(=O)N2CCC(c3noc(-c4ccc(S(=O)(=O)N5CCCC5)cc4)n3)CC2)cc1,–,·,16µM,–,·,–
CCCn1c(-c2cc(OC)c(OC)c(OC)c2)nc2c1c(=O)[nH]c(=O)n2Cc1ccccc1,–,–,–,–,–,·
N#Cc1ncc(Br)cn1,·,·,·,·,–,–
COc1cc(OC)c(NC(=O)Nc2c(C)n(C)n(-c3ccccc3)c2=O)cc1Cl,–,·,–,–,·,–
COc1cc(-c2cc3nc(NCc4cccc(Cl)c4)ccn3n2)cc(OC)c1OC,?,·,?,?,?,–
Cc1ccc(-c2cc3nc4c(c(=O)n3[nH]2)CCCC4)cc1,–,·,·,–,–,?
COc1ccc(-c2nc(Cn3c(SCc4ccccc4F)nc4cccnc43)c(C)o2)cc1,32µM,·,–,–,·,?
CCNC(=S)NNC(=O)C(c1ccccc1)c1ccccc1,–,–,–,–,–,–
